Screening results: PubChem, Corson Lab, School of Medicine, Indiana University
The entries come from a sample that favours hits as a whole.
FECH block = inhibitors of human ferrochelatase. P22830. purified FECH, Ni-mesoporphyrin absorbance 550 nm. calls only at 10 µM (by protocol). 3.3% of 20,000 active. AID 1671448;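 active = enzyme reaction rate more than 3 SD below the solvent-only control wells on the same plate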;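 note: lower slope than DMSO wells means FECH inhibition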
Target sequence (P22830 whole entry, looked up): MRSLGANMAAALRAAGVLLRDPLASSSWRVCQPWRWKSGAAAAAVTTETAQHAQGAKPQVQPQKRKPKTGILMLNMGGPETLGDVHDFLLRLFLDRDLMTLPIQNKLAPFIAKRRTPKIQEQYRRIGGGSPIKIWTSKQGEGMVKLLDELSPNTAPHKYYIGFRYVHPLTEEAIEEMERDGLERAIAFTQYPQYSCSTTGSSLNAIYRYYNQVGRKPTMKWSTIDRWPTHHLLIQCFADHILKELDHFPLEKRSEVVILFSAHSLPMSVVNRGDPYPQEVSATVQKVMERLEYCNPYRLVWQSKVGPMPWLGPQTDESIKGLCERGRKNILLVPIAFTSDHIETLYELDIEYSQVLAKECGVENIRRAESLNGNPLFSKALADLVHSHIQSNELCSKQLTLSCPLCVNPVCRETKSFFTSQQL
Starred values were filed as active, the others as inactive.

Results for COc1cccc(S(=O)(=O)NCc2nc3cccnc3n2C2CCCCC2)c1 ?
FECH block: inactive

What do the screens show for `CCn1nc(CNC(=O)c2cn[nH]n2)c2ccccc21`?
FECH block: inactive

Results for CCOc1ccc(Nc2nc(N(CC)CCO)nc3c2cnn3-c2ccccc2)cc1 ?
FECH block: inactive

How did NS(=O)(=O)c1ccc(CCNC(=O)CCN2C(=O)c3cccnc3Sc3ccccc32)cc1 do in these assays?
FECH block: active

Results for CCOC(=O)Cn1c(=O)c2cnc(-c3cccs3)nc2n(C)c1=O ?
FECH block: inactive

What do the screens show for `COc1ccc(Cl)cc1NCc1cc(=O)n2[nH]c(-c3ccc(C(C)(C)C)cc3)nc2n1`?
FECH block: active

How did CCC(=O)Nc1ccccc1Sc1c(C)c(C)nc2nc(-c3ccccc3)nn12 do in these assays?
FECH block: active

How did COc1ccccc1CNC(=O)c1[nH]cnc1C(=O)NCC1CC1 do in these assays?
FECH block: inactive

How did Cc1ccc(C2=CC(c3ccc(Cl)cc3)n3nc(NC(=O)CCc4ccccc4)nc3N2)cc1 (stereo not drawn) do in these assays?
FECH block: inactive

Results for Cc1ccc(NC(=O)c2ccccc2C)cc1OCc1cc(=O)n2cccc(C)c2n1 ?
FECH block: inactive

How did Cc1ccc(CN2CCN(CC(=O)Nc3cccc(Cl)c3C)S2(=O)=O)cc1 do in these assays?
FECH block: inactive

What do the screens show for `CSc1nc(NCC2CCCO2)c(C#N)c(-c2ccccc2)n1` (stereo not drawn)?
FECH block: inactive

How did Cc1ccc(-c2nc3cccnc3n2CCNS(=O)(=O)c2cccc(Cl)c2)cc1 do in these assays?
FECH block: active

How did CCOc1ccc(S(=O)(=O)NCCn2c(C(F)(F)F)nc3cccnc32)cc1 do in these assays?
FECH block: active

How did CCc1cccc(NC(=O)CN2CCN(Cc3ccccc3C)S2(=O)=O)c1 do in these assays?
FECH block: inactive

How did Cc1ccc(C)c(NC(=O)CN2CCN(Cc3ccccc3)S2(=O)=O)c1 do in these assays?
FECH block: inactive

What do the screens show for `O=C(c1ccc(N2CCC3(CC2)NCCNC3=O)nc1)N1CCCCC1`?
FECH block: inactive

How did O=C(O)c1ccc2c(c1)N(Cc1ccc(F)cc1)C(=O)C1CCCN21 (stereo not drawn) do in these assays?
FECH block: inactive

How did O=C(c1cc(-c2ccccc2O)n[nH]1)N1CCOC(c2ccc(Cl)cc2)C1 (stereo not drawn) do in these assays?
FECH block: inactive

Results for COc1ccccc1CNC(=O)c1[nH]cnc1C(=O)NCCN(C)C ?
FECH block: inactive

How did COc1ccc(OCCNS(=O)(=O)c2cc(N3C(=O)CCS3(=O)=O)ccc2C)cc1 do in these assays?
FECH block: inactive

What do the screens show for `CCN(CC)c1ccc(-n2ccnc2)cc1`?
FECH block: inactive

What do the screens show for `O=C(Nc1nc2n(n1)C(c1ccc(F)cc1)C=C(c1ccccc1)N2)c1ccc(Cl)cc1` (stereo not drawn)?
FECH block: inactive

Results for CC(=O)Nc1ccc(S(=O)(=O)NCc2nc3cccnc3n2C2CC2)cc1 ?
FECH block: inactive

Results for Cc1cc(N2CCCC2)nc(Nc2ccc(NC(=O)c3cccc(Cl)c3)cc2)n1 ?
FECH block: inactive

What do the screens show for `CCCN(CCC)c1ncc(NS(=O)(=O)c2cc(F)ccc2F)cc1C(=O)O`?
FECH block: inactive

Results for CCOC(=O)CCc1c(C)nc2nc(CNc3ccccc3OC)[nH]n2c1=O ?
FECH block: inactive

Results for COc1cc(OC)cc(C(=O)Nc2ccccc2Sc2c(C)c(C)nc3ncnn23)c1 ?
FECH block: active

Results for Cc1cc(N2CCCC(n3cc(C(=O)NCCO)nn3)C2)c2ccccc2n1 (stereo not drawn) ?
FECH block: inactive

What do the screens show for `O=C(NC1CC1)C1CCN(c2ccc(-c3ccccc3)nn2)CC1`?
FECH block: active

What do the screens show for `Cc1ccc(N2C(=O)N(CC(=O)NC3CCCCC3)c3ccccc3S2(=O)=O)c(C)c1`?
FECH block: inactive

How did Cc1ccc(OCCN(C)C(=O)c2ccc(Cn3nnnc3C)cc2)c(C)c1 do in these assays?
FECH block: inactive

How did CCC1=C(c2ccc(OC)cc2)S(=O)(=O)N(CC(=O)Nc2c(C)cccc2CC)C1=O do in these assays?
FECH block: inactive

Results for Cc1ccc(NC(=O)C2CCN(S(=O)(=O)c3cc4c(cc3C)NC(=O)CO4)CC2)nc1 ?
FECH block: active

Results for O=c1ccc(-c2ccc(Cl)c(S(=O)(=O)N3CCN(c4ccccc4)CC3)c2)n[nH]1 ?
FECH block: inactive

Results for CCn1nc(C)c(CCNC(=O)c2ccc(CN3C(=O)CCn4nccc43)cc2)c1C ?
FECH block: inactive

Results for Cc1cc(C)c(Cn2c(=O)c3cnc(-c4cccs4)nc3n(C)c2=O)c(C)c1 ?
FECH block: inactive

What do the screens show for `Cc1cccc(-c2cc(N3CCN(C(=O)Nc4ccc5c(c4)OCCO5)CC3)ncn2)c1`?
FECH block: inactive

Results for CCCc1cc(=O)n2[nH]c(CNc3cc(Cl)ccc3OC)nc2n1 ?
FECH block: inactive

Results for O=c1cc(CN2CCOCC2)nc2nc(NCc3ccccc3)[nH]n12 ?
FECH block: inactive

Results for Cc1cc(C)cc(Nc2nc(NCCc3ccccc3)nc3c2cnn3-c2ccccc2)c1 ?
FECH block: inactive

How did c1cc(-c2cc(C3CCN(Cc4cncnc4)C3)ccn2)ccn1 (stereo not drawn) do in these assays?
FECH block: inactive

Results for COc1ccc(Cl)cc1S(=O)(=O)NCc1nc2cccnc2n1CC(C)C ?
FECH block: inactive

What do the screens show for `COC(=O)C1CCN(S(=O)(=O)c2cc(N3C(=O)CCS3(=O)=O)ccc2C)CC1`?
FECH block: active

How did Cc1cccnc1C(C)NC(=O)CSCc1ccccc1Cl (stereo not drawn) do in these assays?
FECH block: inactive

How did CC(C)c1ccc2c(c1)-c1ccccc1S(=O)(=O)N2CC(=O)NC(C)c1ccccc1 (stereo not drawn) do in these assays?
FECH block: active

What do the screens show for `Cc1ccc(NC(=O)CN2CCN(Cc3ccccc3C)S2(=O)=O)c(C)c1`?
FECH block: active

Results for C=CCn1cc(CNC(C)C2=CCCCC2)c(C)n1 (stereo not drawn) ?
FECH block: inactive

Results for CSc1nc(NCC(C)O)c(C#N)c(-c2ccc(C)cc2)n1 (stereo not drawn) ?
FECH block: inactive

What do the screens show for `CCOc1ccccc1CN(C(=O)c1cn2cc(Cl)ccc2n1)C1CC1`?
FECH block: active

How did Cc1ccc(Nc2nc(N3CCN(c4ccccc4)CC3)nc3c2cnn3-c2ccccc2)cc1 do in these assays?
FECH block: inactive

How did Cc1ccc(S(=O)(=O)N(Cc2ccccc2C)c2nc3nc(C)c(Cl)c(C)n3n2)cc1 do in these assays?
FECH block: inactive

What do the screens show for `COC(=O)C1CCN(S(=O)(=O)c2ccc(N3C(=O)CCS3(=O)=O)cc2)CC1`?
FECH block: inactive

How did CN(Cc1ccccc1)Cc1cc(=O)n2[nH]c(-c3ccc(C(C)(C)C)cc3)nc2n1 do in these assays?
FECH block: inactive

Results for CCCc1cc(Sc2ccc(NS(=O)(=O)c3ccc(C)cc3)cc2)n2ncnc2n1 ?
FECH block: inactive

What do the screens show for `O=C(O)c1ccc2c(c1)n(CCN1C[C@H]3CC[C@@H]1C3)c(=O)n2C1CCCCC1`?
FECH block: inactive

How did CNC(=O)c1ccc(Cn2c(=O)c3cc(OC)c(OC)cc3n(CC(=O)N3CCCCC3C)c2=O)cc1 (stereo not drawn) do in these assays?
FECH block: inactive

How did CN1CCCN(CC(=O)N(Cc2ccco2)Cc2cccs2)CC1 do in these assays?
FECH block: inactive
